PubChem BioAssay (EPA / NIEHS)
Calls of active or inactive are those of the source. How the source made its calls: active means hit-call score of the fitted dose curve at least 0.9, where 1 is the maximum; inactive means score below 0.9.

Read-out: Apoptosis regulator Bcl-2 (Homo sapiens) (UniProt P10415)
Assay: LTEA_HepaRG_BCL2: Life Technologies and Expression Analysis (LTEA) Assay for Bcl-2 gene using HepaRG (AID 2283475);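 further: BCL2 transcript by TaqMan qRT-PCR normalised to ACTB GAPDH and POLR2A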
Details: mRNA level, 48 h; actives raise or lower the signal
Method: LTEA_HepaRG is a cell based, multiplexed-readout assay that uses HepaRG, a human liver cell line, with measurements taken at 48 hours after chemical dosing on a 96-well plate.LTEA_HepaRG_BCL2 is one of 102 assay component(s) measured in the LTEA HepaRG cell culture assay. It is a marker of Cell proliferation, survival, death.Data from the assay component LTEA_HepaRG_BCL2 was analyzed into 1 endpoint. This assay endpoint, LTEA_HepaRG_BCL2, was analyzed with bidirectional fitting relative to DMSO as the negative control and baseline of activity. Using a type of inducible reporter, measures of mRNA induction for gain or loss-of-signal activity can be used to understand regulation of transcription factor activity. To generalize the intended target to other relatable targets, this assay endpoint is annotated to the cell cycle intended target family, where the subfamily is Cell proliferation, survival, death.
A total of 1060 chemcials from the ToxCast library were tested in eight-point concentration-response experiments. Cell culture and cytotoxicity assays were conducted at Thermo Fisher Scientific's Custom Services facility (Madison, WI). A single lot of human HepaRG cells (Thermo Fisher Scientific, Frederick, MD) was used for the cell culture experiments. 96-well format collagen type I coated plates of human HepaRG cells were prepared using established methods. Briefly, cryopreserved HepaRG cells were thawed, plated at a density of approximately 100,000 cells/well in HepaRG Thaw, Plate, and General Purpose media (HPRG770, Thermo Fisher Scientific), and incubated for 48 hours. 0.5% DMSO was selected as vehicle control to balance the requisite need of DMSO in HepaRG cultures to maintain differentiation (for example, baseline metabolism, proportions of hepatocytes vs. cholangiocytes), while enabling further hepatic receptor pathway activation (for example, PXR and CAR) in response to chemical exposure. 48 hours after plating, the culture medium was replaced with HepaRG Serum-Free Incudtion Media. Cells were exposed to each test chemical in duplicate and maintained in CO2 incubators for another 48 hours. Chemical plates were thawed to room temperature and 200x concentrations of treatment groups were prepared. 8-point conentration-reponse curves were made with the highest exposure at 100 uM, followed by half-log dilutions, all in 0.5% DMSO. Each test plate contained variouse controls, induction positive controls (1mM phenobarbital), cytotoxicity positive controls ([…] aflatoxin B1), vehicle controls (0.5% DMSO), and total lysis controls (0.5% DMSO). Cell morphology images were taken using an Essen IncuCyte FLR automated microscope, with six 96-well plates imaged in about 24 minutes. Images were captured and exported and JPEG files. Spent culture media was transfered to black-well plates for the LDH assay, and remaining media was sorted at -80 C for later use. Cells were treated with RLT buffer and frozen until shipped for gene expression analysis. Total RNA was isolated from the cell suspension in 75 uL of Buffer RLT (Qiagen, Germantown, MD 20874) by Quintiles/Expression Analysis (Durham, NC) using a custom isolation procedure. Total RNA from each plate well was transferred to a preamplification plate. Fluidigm's 96.96 Dynamic ArrayTM (Fluidigm, Amsterdam, the Netherlands) technology was used for gene expression analyses by quantitative reverse transcription polymerase chain reaction (qRT-PCR, performed by Quintiles/Expression Analysis, Durham, NC)89. Standard TaqManTM Assays (Applied Biosystems/ThermoFisher Scientific, Foster City, CA) were used to assess the expression of 93 genes selected based on their selectivity and sensitivity to important hepatic receptors known to be modulated by environmental chemicals; importance in human hepatocyte functionality; and hepatotoxicity. […]

Sequence of Apoptosis regulator Bcl-2 (Homo sapiens) (P10415 whole entry, looked up): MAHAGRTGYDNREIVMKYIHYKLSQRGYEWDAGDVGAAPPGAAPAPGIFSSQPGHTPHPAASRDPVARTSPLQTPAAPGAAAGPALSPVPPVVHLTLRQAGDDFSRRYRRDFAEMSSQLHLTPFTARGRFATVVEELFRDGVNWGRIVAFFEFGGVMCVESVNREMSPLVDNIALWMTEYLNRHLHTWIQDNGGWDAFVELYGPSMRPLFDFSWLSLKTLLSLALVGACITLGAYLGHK

SMILES	AC50	outcome
N#CC(CCc1ccc(Cl)cc1)(Cn1cncn1)c1ccccc1 (stereo not given)	66.7 µM (active)	–
CCON=C(CC)C1=C(O)CC(c2c(C)cc(C)cc2C)CC1=O (stereo not given)	–	inactive
CCCC1COC(Cn2cncn2)(c2ccc(Cl)cc2Cl)O1 (stereo not given)	33.7 µM (active)	–
CNC(=O)ON=CC(C)(C)SC	–	inactive
Cc1ccc(-c2c(Cl)nc(C#N)n2S(=O)(=O)N(C)C)cc1	87.4 µM (active)	–
COP(=S)(OC)Oc1nc(Cl)c(Cl)cc1Cl	–	inactive
O=C(O)c1nc(Cl)ccc1Cl	–	inactive
COc1nc(NC(C)C)nc(NC(C)C)n1	–	inactive
N#Cc1nn(-c2c(Cl)cc(C(F)(F)F)cc2Cl)c(N)c1S(=O)C(F)(F)F (stereo not given)	34.6 µM (active)	–
CCCN(CCC)c1c([N+](=O)[O-])cc(S(N)(=O)=O)cc1[N+](=O)[O-]	–	inactive
COc1cnc(OC)n2nc(NS(=O)(=O)c3c(OCC(F)F)cccc3C(F)(F)F)nc12	–	inactive
Cc1c(F)c(F)c(COC(=O)C2C(/C=C(\Cl)C(F)(F)F)C2(C)C)c(F)c1F (stereo not given)	–	inactive
COC(=O)c1ccccc1C(=O)OC	–	inactive
CCCCOC(=O)c1ccccc1C(=O)OCCCC	–	inactive
C=CC1(C)OC(=O)N(c2cc(Cl)cc(Cl)c2)C1=O (stereo not given)	–	inactive
CCCCNC(=O)OCC#CI	–	inactive
CCCCNC(=O)n1c(NC(=O)OC)nc2ccccc21	–	inactive
COC(=O)C(C)Oc1ccc(Oc2ccc(Cl)cc2Cl)cc1 (stereo not given)	50 µM (active)	–
CCc1nn(C)c(C(=O)NCc2ccc(C(C)(C)C)cc2)c1Cl	0.822 µM (active)	–
Oc1ccccc1-c1ccccc1	–	inactive

SMILES	AC50	outcome
O=C(Nc1ccccc1)Nc1ccnc(Cl)c1	69.8 µM (active)	–
CCOC(=O)C(Cl)Cc1cc(-n2nc(C)n(C(F)F)c2=O)c(F)cc1Cl (stereo not given)	–	inactive
COc1ccc(C(c2ccc(OC)cc2)C(Cl)(Cl)Cl)cc1	86.3 µM (active)	–
Fc1ccc(Oc2ccnc3cc(Cl)cc(Cl)c23)cc1	–	inactive
CS/C(C)=N/OC(=O)N(C)SN(C)C(=O)O/N=C(\C)SC	–	inactive
O=C(O)COc1nc(Cl)c(Cl)cc1Cl	–	inactive
OC(c1ccc(Cl)cc1)(c1cncnc1)c1ccccc1Cl (stereo not given)	75.1 µM (active)	–
CCNc1nc(Cl)nc(NCC)n1	–	inactive
CON(C)C(=O)Nc1ccc(Cl)c(Cl)c1	–	inactive
CC1COC(Cn2cncn2)(c2ccc(Oc3ccc(Cl)cc3)cc2Cl)O1 (stereo not given)	12.8 µM (active)	–
Cc1cc(Cl)ccc1OCC(=O)O	–	inactive
CC1=C(C(=O)Nc2ccccc2)SCCO1	–	inactive
CCOc1cc(Oc2ccc(C(F)(F)F)cc2Cl)ccc1[N+](=O)[O-]	33.5 µM (active)	–
COC(=O)C=C(C)OP(=O)(OC)OC	–	inactive
CCNc1nc(Cl)nc(NC(C)C)n1	–	inactive
COP(N)(=O)SC (stereo not given)	–	inactive
CC(C)(C)c1ccc(CSc2cnn(C(C)(C)C)c(=O)c2Cl)cc1	2.89 µM (active)	–
C=CCC1=C(C)[C@@H](OC(=O)[C@@H]2[C@@H](C=C(C)C)C2(C)C)CC1=O	–	inactive
CC(Oc1ccc(Cl)cc1Cl)C(=O)O (stereo not given)	–	inactive
C#CCOS(=O)OC1CCCCC1Oc1ccc(C(C)(C)C)cc1 (stereo not given)	81.7 µM (active)	–
